According to PubChem BioAssay (EPA / NIEHS):
Where “and” joins values, the source holds several entries; their conditions need not be identical. Equal values may be shown once. Results filed as inconclusive are left out. Calls of active or inactive are those of the source. Rule for the calls, unless noted: active = hit-call score of the fitted dose curve at least 0.9, where 1 is the maximum; inactive = score below 0.9.

How the values were obtained:
[1] = read-out: Interleukin 6 (IL6), IL6 (gene 3569); experiment: BSK_BT_xIL6: BioMAP Diversity Plus: BT Assay for Interleukin 6 (IL6) Biomarker Activity (AID 2284228); details: primary human B cells with PBMC
Outline: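 IL-6 secretion measured (Luminex xMAP) in human primary B cell + PBMC co-culture at 24 h of chemical exposure; DMSO served as negative control and activity baseline, with curves fitted for increase.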

[2] = read-out: Interleukin 17A (IL17A), IL17A (gene 3605); experiment: BSK_BT_xIL17A: BioMAP Diversity Plus: BT Assay for Interleukin 17A (IL17A) Biomarker Activity (AID 2284229); details: primary human B cells with PBMC
Outline: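 Human primary B cells plus PBMC, treated 24 h with chemicals; supernatant IL-17A quantified on Luminex xMAP beads. Gain of signal over DMSO control scored as activity.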

[3] = read-out: Tumor necrosis factor (Homo sapiens) (UniProt P01375); experiment: BSK_BT_xTNFa: BioMAP Diversity Plus: BT Assay for Tumor necrosis factor alpha (TNF-alpha) Biomarker Activity (AID 2284230); details: primary human B cells with PBMC
Outline: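 Endpoint derived in the positive direction versus DMSO vehicle. Cells: B cells together with PBMC, exposed 24 h before TNF-alpha in the medium was read on the Luminex xMAP platform.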

[4] = read-out: Vascular cell adhesion molecule 1 (VCAM1), VCAM1 (gene 7412); experiment: BSK_MyoF_VCAM1: BioMAP Diversity Plus: MyoF Assay for Vascular cell adhesion molecule 1 (VCAM1) Biomarker Activity (AID 2284231); details: primary human lung fibroblasts
Outline: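 VCAM-1 levels, lung fibroblasts, ELISA, 24 h exposure, increase scored relative to DMSO.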

[5] = read-out: Collagen I, COL1A1 (gene 1277); experiment: BSK_MyoF_CollagenI: BioMAP Diversity Plus: MyoF Assay for Collagen I Biomarker Activity (AID 2284238); details: primary human lung fibroblasts
Outline: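 Measured by ELISA: Collagen I from human lung fibroblasts 24 h after compound addition, analysed for signal gain with DMSO as baseline; overt toxicity read from SRB staining of parallel cultures at the same time.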

[6] = read-out: Collagen III, COL3A1 (gene 1281); experiment: BSK_MyoF_CollagenIII: BioMAP Diversity Plus: MyoF Assay for Collagen III Biomarker Activity (AID 2284239); details: primary human lung fibroblasts
Outline: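 Multiplexed cell assay in lung fibroblasts, harvested at 24 h post-dose. Collagen III detected by ELISA, with positive-direction fitting relative to DMSO vehicle.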

[7] = read-out: Interleukin 17F (IL17F), IL17F (gene 112744); experiment: BSK_BT_xIL17F: BioMAP Diversity Plus: BT Assay for Interleukin 17F (IL17F) Biomarker Activity (AID 2284243); details: primary human B cells with PBMC
Outline: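 Luminex readout of IL-17F secretion, 24 h; cells: human B cells with PBMC; positive-direction analysis, DMSO control.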

[8] = read-out: Actin alpha 1 (ACTA1), ACTA1 (gene 58); experiment: BSK_MyoF_ACTA1: BioMAP Diversity Plus: MyoF Assay for Actin alpha 1 (ACTA1) Biomarker Activity (AID 2284244); details: primary human lung fibroblasts
Outline: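 MyoF fibroblast system (human lung); a-SMA quantified via ELISA at 24 h; DMSO-normalised, gain-of-signal endpoint.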

[9] = read-out: Interleukin 2 (IL2), IL2 (gene 3558); experiment: BSK_BT_xIL2: BioMAP Diversity Plus: BT Assay for Interleukin 2 (IL2) Biomarker Activity (AID 2284245); details: primary human B cells with PBMC
Outline: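 Co-cultures of primary human B cells and PBMC are treated with chemical and sampled at 24 h. IL-2 secretion is quantified by Luminex xMAP, with DMSO-treated wells as baseline.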

[10] = read-out: Basic fibroblast growth factor (bFGF), FGF2 (gene 2247); experiment: BSK_MyoF_bFGF: BioMAP Diversity Plus: MyoF Assay for Basic fibroblast growth factor (bFGF) Biomarker Activity (AID 2284246); details: primary human lung fibroblasts
Outline: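 Fibroblasts from human lung, 24 h dosing. bFGF by ELISA; gain of signal over DMSO.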

[11] = read-out: Collagen IV, COL4A1 (gene 1282); experiment: BSK_MyoF_CollagenIV: BioMAP Diversity Plus: MyoF Assay for Collagen IV Biomarker Activity (AID 2284247); details: primary human lung fibroblasts
Outline: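 Lung fibroblasts (human primary) treated with chemicals were assayed after 24 h for Collagen IV using an ELISA, with DMSO serving as negative control and baseline for a positive-direction fit.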

[12] = UKN2_HCS_IMR90_cell_viability: Viability Assessment in the University of Konstanz (UKN) Leist Lab Neural Crest Cell Migration Assay in human induced IMR90 Pluripotent Stem Cells (UKN2) (AID 2284233);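 note: cells exposed to compound for 24 h after a 24 h migration phase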
Outline: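 After calcein-AM/Hoechst staining, viability is quantified by high-content fluorescence imaging, relative to DMSO, in iPSC (IMR90)-derived neural crest cells. Exposure lasts 24 h, starting after a 24 h migration period on PLO/laminin/fibronectin coating.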

[13] = CCTE_Mundy_HCI_Cortical_NOG_NeuronCount: CCTE's Neurite Outgrowth Assay in rat cortical cells for Neuron Count, Mundy Lab (AID 2284236; active = hit-call score of the fitted dose curve at least 0.9, where 1 is the maximum;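 note: neurons counted by imaging betaIII-tubulin and Hoechst stained cortical cells; cells exposed to compound for about 48 hours before fixation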)
Outline: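 Read-out: neuron number by high-content imaging of betaIII-tubulin (Alexa Fluor-488) and Hoechst-labelled rat primary cortical cells.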

[14] = CCTE_Mundy_HCI_Cortical_NOG_BPCount: CCTE's Neurite Outgrowth Assay in rat cortical cells for Branch Point Count, Mundy Lab (AID 2284237);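 note: branch points counted about two days after chemical exposure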
Outline: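 Measured 50.33 h after dosing, this morphology endpoint uses rat primary cortical cultures labelled for betaIII-tubulin. Branch points are quantified by high-content imaging, with DMSO as negative control and baseline.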

[15] = CCTE_Mundy_HCI_hNP1_Casp3_7: CCTE's Caspase-Glo 3/7 Assay in human neuroprogenitor cells for Apoptosis, Mundy Lab (AID 2284240)
Outline: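 Apoptosis is scored by activated caspase-3/7 luminescence in WA09-derived neural progenitor cells, measured 26.5 h after chemical dosing. Values represent gain of signal relative to DMSO vehicle.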

[16] = CCTE_Mundy_HCI_hNP1_CellTiter: CCTE's Cell Titer-Glo 2 Assay in human neuroprogenitor cells for Viability, Mundy Lab (AID 2284241; active = hit-call score of the fitted dose curve at least 0.9, where 1 is the maximum)
Outline: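 Human neural progenitor cells (hNP1, WA09-derived) were plated on poly-L-ornithine/laminin and grown 40 to 44 hours at 37 °C, 5% CO2 before chemical addition. Twenty-four hours later, ATP was measured by CellTiter-Glo luminescence; loss of signal versus DMSO indicates reduced viability.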

[17] = CCTE_Mundy_HCI_Cortical_Synap_Neur_Matur_NeuronCount: CCTE's Synaptogenesis and Neurite Maturation Assay in rat cortical cells for Neuron Count, Mundy Lab (AID 2284242; active = hit-call score of the fitted dose curve at least 0.9, where 1 is the maximum;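 note: hits reduce neuron count versus DMSO baseline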)
Outline: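 Measured at DIV 12: fluorescently labelled neurons (Hoechst nuclei, MAP2) in rat primary cortical cultures, counted by high-content imaging. AraC suppressed glia from DIV 5; DMSO served as negative control.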

Measured: AC50

Tumor necrosis factor (Homo sapiens), sequence (P01375 whole entry, looked up): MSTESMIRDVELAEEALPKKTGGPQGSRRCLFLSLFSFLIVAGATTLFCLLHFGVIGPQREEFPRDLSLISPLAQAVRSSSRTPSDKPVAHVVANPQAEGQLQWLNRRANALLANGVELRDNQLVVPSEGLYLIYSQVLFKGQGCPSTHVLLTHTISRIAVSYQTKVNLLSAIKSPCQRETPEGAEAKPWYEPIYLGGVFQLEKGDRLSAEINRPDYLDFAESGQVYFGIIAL

Cc1ccccc1OP(=O)(Oc1ccccc1)Oc1ccccc1
active: [4] 33 µM | [5] 36.9 µM | [6] 28.2 µM | [8] 20 µM
inactive: [1] | [2] | [3] | [7] | [9] | [10] | [11]

Oc1ccc(Cc2ccc(O)cc2)cc1
not listed: [2] | [12] | [13] | [14] | [15] | [16] | [17]
inactive: all other assays above

c1ccc(-c2cccc(-c3ccccc3)c2)cc1
active: [4] 29.1 µM | [5] 26.4 µM | [6] 32.9 µM | [7] 22.6 µM | [8] 20 µM
inactive: [1] | [2] | [3] | [9] | [10] | [11]

C=CC(Cl)CCl (stereo not drawn)
inactive: [1] | [2] | [3] | [6] | [7] | [8] | [9] | [10]
active: [4] 4.05 µM | [5] 0.0855 µM | [11] 0.0311 µM

[Cl][Sn]([c]1ccccc1)([c]1ccccc1)[c]1ccccc1
active: [1] 456 nM | [3] 0.495 µM | [4] 0.0907 µM | [5] 0.0894 µM | [6] 0.402 µM | [7] 0.302 µM | [8] 0.102 µM | [9] 0.395 µM | [10] 0.324 µM | [11] 0.286 µM

Nc1ccc(N)cc1
not listed: [12] | [13] | [14] | [15] | [16] | [17]
inactive: all other assays above

CCCCN(CCCC)C(=S)[S-].CCCCN(CCCC)C(=S)[S-].[Ni+2]
not listed: [12] | [13] | [14] | [15] | [16] | [17]
inactive: all other assays above

N#CCCC(Br)(C#N)CBr (stereo not drawn)
active: [1] 9340 nM | [2] 7.96 µM | [3] 11.1 µM | [4] 13.9 µM | [5] 25.7 µM | [6] 24.8 µM | [7] 9.32 µM | [8] 12 µM | [9] 11 µM | [10] 25 µM | [11] 0.914 µM

OC(Cc1ccccc1Cl)(Cn1[nH]cnc1=S)C1(Cl)CC1 (stereo not drawn)
active: [4] 30.1 µM | [12] 63.1 µM | [14] 50 µM | [5] 31.4 µM | [6] 30.5 µM | [15] 91 µM | [17] 83.8 µM | [8] 25.3 µM
not listed: [2]
inactive: all other assays above

Cc1cccc(OP(=O)(Oc2cccc(C)c2)Oc2cccc(C)c2)c1
inactive: [1] | [3] | [4] | [5] | [6] | [7] | [8] | [9] | [10]
active: [11] 0.0382 µM

Cc1cc(Cl)ccc1N
not listed: [2] | [12] | [13] | [14] | [15] | [16] | [17]
inactive: all other assays above

CC1(C)[C@H](C(=O)O[C@H](C#N)c2cccc(Oc3ccccc3)c2)[C@@H]1/C=C(\Cl)C(F)(F)F
active: [1] 17.1 µM and 8.49 µM | [14] 20.2 µM | [17] 3.56 µM | [7] 17.1 µM and 14.6 µM | [9] 17.1 µM and 14.2 µM
not listed: [2] | [12] | [16]
inactive: all other assays above

NC(=O)CCl
active: [9] 20 µM
inactive: [1] | [3] | [4] | [5] | [6] | [7] | [8] | [10] | [11]

O=C(O)COc1cc(Cl)c(Cl)cc1Cl
not listed: [2] | [12] | [13] | [14] | [15] | [16] | [17]
inactive: all other assays above

Oc1cccc(-c2ccccc2)c1
active: [4] 32.3 µM | [5] 20 µM | [6] 31.3 µM | [8] 33.6 µM
inactive: [1] | [2] | [3] | [7] | [9] | [10] | [11]

O=[N+]([O-])c1cccc2ccccc12
not listed: [12] | [13] | [14] | [15] | [16] | [17]
inactive: all other assays above

Cc1cc(Cl)ccc1OC(C)C(=O)O (stereo not drawn)
not listed: [2] | [12] | [13] | [14] | [15] | [16] | [17]
inactive: all other assays above
